According to ChEMBL document CHEMBL3988442, “University of Dundee, Small-Polar-MMV Screening Library” (2021):
The whole screen tested about 48,000 compounds, of which about 13,000 (27%) showed an effect of 50% or more. This is one part of the list.

System: Wolbachia pipientis
Test: Anti-Wolbachia Cell-Based Screen
Type: functional
Set-up: scale not given: in the data most compounds retested in dose-response had high values
Conditions: 5 µM

SMILES | Percent Effect [%]
CN(C)C(=O)CN1CCC2(CCCN(Cc3cccnc3)C2)C1=O.O=C(O)C(F)(F)F.O=C(O)C(F)(F)F (stereo not given) | -8.484
CCc1noc(CN2CCOC3(CCCC3)C2)n1 | 98.78
O=C(CC1CC1)N[C@@H]1CN(Cc2ccccn2)C[C@@H]2CCCO[C@@H]21.O=C(O)C(F)(F)F.O=C(O)C(F)(F)F | -3.839
CC[C@H]1CN2CC[C@H]1C[C@@H]2CNCc1ccc(N(C)C)cc1 | 11.9
CCOCC(=O)NC(C)Cc1ccccc1Br (stereo not given) | -9.65
CCCN(CC)c1cc(C2CCNCC2)nc(C)n1 | 112.1
CC(C)N1CCO[C@H]2CN(C(=O)Cc3cccs3)C[C@H]21.O=C(O)C(F)(F)F | 10.95
CN1CC2(CCNCC2)CC1C(=O)NCCCNc1cccnc1 (stereo not given) | 9.44
Cc1cccc(CN2CCN(C(=O)N(C)C)[C@@H]3CS(=O)(=O)C[C@@H]32)n1 | -5.175
O=C(O)C(F)(F)F.c1cc(COC[C@H]2CCC[C@]23CNCCO3)ccn1 | 99.79
CNC(=O)[C@H]1C[C@@H]2CCN(Cc3ccncc3)C[C@H]2O1.O=C(O)C(F)(F)F.O=C(O)C(F)(F)F | 103.5
Oc1cccc2ccc(CN3CCC4(CCNCC4)C3)nc12 | 2.778
Cc1ccc(CN2C[C@@H]3CN(c4ncccn4)C[C@@H]3C2)cc1.O=C(O)C(F)(F)F | 6.326
CCCN1CCC(c2nc3ccc(C)cn3n2)CC1.O=C(O)C(F)(F)F | 104.2
Cn1cc(CN2CCC[C@]3(C[C@@H](Oc4ccccn4)CO3)C2)cn1.O=C(O)C(F)(F)F.O=C(O)C(F)(F)F | 98.39
O=C(O)C(F)(F)F.O=C(O)C(F)(F)F.O=C(O)C(F)(F)F.c1cc(CN2CCCC23CCCN(Cc2ccoc2)C3)ccn1 (stereo not given) | 6.786
Cl.O=C(NCC1CCC2(CCNCC2)O1)C1CC1 (stereo not given) | -17.62
CC(C)CCC(=O)N1C[C@H]2CCN[C@H]2C1 | 107.3
CC(C)C(NC(=O)c1ccccc1)C(=O)N1CCC2(CC1)OCCO2 (stereo not given) | -14.78
COc1ccc(C(=O)N2CCOC3(CNCCOC3)C2)c(OC)n1 (stereo not given) | -6.762
O[C@@]1(CNCCCNc2cccnc2)CCCN2CCCC[C@@H]21 | 3.199
O=C(CC1CC1)N1C[C@H]2CCN[C@H]2C1 | 112.4
CCC/C=C/c1ccc(CN2CCN(C)CC2)cn1 | -3.388
Cc1nc(CN2CCO[C@H]3[C@@H](OCc4ccccn4)CC[C@@H]32)cs1.O=C(O)C(F)(F)F.O=C(O)C(F)(F)F | 8
COCCN1C[C@@H](C)[C@@]2(COCCN(C(=O)c3ccncc3)C2)C1.O=C(O)C(F)(F)F.O=C(O)C(F)(F)F | 2.912
